Test results from PubChem BioAssay (NCI).
This is part of a sample that, as a whole, favours compounds with a hit. Of some 79,000 tested, about 15% had one in any assay. Activity calls are given as the source filed them. No stated cut-off is given here; in the data, active means growth inhibition above about 70%; inactive means the rest.

Experiments:
[1] = NCI Yeast Anticancer Drug Screen. Data for the rad50 strain (AID 155);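 further: 0% = growth of vehicle-only cultures of the same strain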; settings: S. cerevisiae rad50 strain growth inhibition; at 50.0 µM; hits give high values
How it was run: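 Growth of the mutant yeast was measured after compound exposure and referenced to vehicle-treated cultures.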

[2] = NCI Yeast Anticancer Drug Screen. Data for the mec2-1 strain (AID 157); settings: S. cerevisiae mec2-1 strain, at 50.0 µM, hits give high values
How it was run: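 Compounds were applied to mec2-1 yeast cells. Their growth was then compared with that of vehicle-treated cultures to give growth inhibition.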

[3] = NCI Yeast Anticancer Drug Screen. Data for the sgs1 mgt1 strain (AID 161);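 further: 0% = growth of cultures given vehicle only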; settings: S. cerevisiae sgs1 mgt1 strain, at 50.0 µM, hits give high values
How it was run: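 Compounds are added to genetically altered yeast, and growth is compared with cultures given vehicle alone to give percent inhibition.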

[4] = NCI Yeast Anticancer Drug Screen. Data for the cln2 rad14 strain (AID 165);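 further: 0% = growth equal to vehicle treated cultures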; settings: S. cerevisiae cln2 rad14 strain, at 50.0 µM, hits give high values
How it was run: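 Strain: cln2 rad14 yeast, altered in cell cycle control and DNA damage repair. Read-out: growth inhibition vs vehicle.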

[5] = NCI Yeast Anticancer Drug Screen. Data for the bub3 strain (AID 167); settings: S. cerevisiae bub3 mutant strain, at 50.0 µM, hits give high values
How it was run: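 Whole-cell yeast assay. The mutant strain was incubated with compounds, and growth inhibition was determined by comparison with vehicle-treated cells.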

[6] = NCI Yeast Anticancer Drug Screen. Data for the mlh1 rad18 strain (AID 175); settings: S. cerevisiae mlh1 rad18 strain growth inhibition; at 50.0 µM; hits give high values
How it was run: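 A repair-deficient yeast strain is exposed to test compound, and growth is scored relative to vehicle-treated controls.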

| Structure (SMILES) | growth inhibition [1] | growth inhibition [2] | growth inhibition [3] | growth inhibition [4] | growth inhibition [5] | growth inhibition [6] |
| --- | --- | --- | --- | --- | --- | --- |
| O=C(CCBr)OCc1ccccc1 | -12.5% (inactive) | -7.45% (inactive) | 1.1% (inactive) | -20.8% (inactive) | -26.2% (inactive) | 25% (inactive) |
| O=C1NC(=O)C(c2ccco2)N1 (stereo not drawn) | 3.7% (inactive) | -1.55% (inactive) | -12.2% (inactive) | 4.8% (inactive) | -16.7% (inactive) | 8.2% (inactive) |
| Cc1cc(C)c2c(c1)CSCc1cc(C)cc(C)c1-2 | 15.7% (inactive) | -2.65% (inactive) | 19.1% (inactive) | 10% (inactive) | 1.05% (inactive) | 16.1% (inactive) |
| O=C(Nc1ccccc1)Nc1ccc(-c2ccccc2)cc1 | 13.7% (inactive) | 14.1% (inactive) | 13.1% (inactive) | 5.7% (inactive) | 37.6% (inactive) | 3.5% (inactive) |
| COc1ccc(CCC(=O)O)c(C(CC(=O)O)C(=O)O)c1OS(=O)(=O)c1ccc(C)cc1 (stereo not drawn) | -21.2% (inactive) | -30.3% (inactive) | -40.5% (inactive) | 6.05% (inactive) | -33.3% (inactive) | -21.6% (inactive) |
| CC(=O)CC(=O)NCCNC(=O)CC(C)=O | -4.55% (inactive) | -11.6% (inactive) | 10.3% (inactive) | 6.4% (inactive) | -4.55% (inactive) | 8.85% (inactive) |
| CC1/C(=N/O)CC(c2ccccc2)N(N=O)C1c1ccccc1 (stereo not drawn) | 62.8% (inactive) | 46.2% (inactive) | 57.5% (inactive) | 18.8% (inactive) | 13.6% (inactive) | 46% (inactive) |
| Cc1cccc(CBr)c1-c1c(C)cccc1CBr | -19.2% (inactive) | 10.8% (inactive) | 10.1% (inactive) | -31.1% (inactive) | 27.6% (inactive) | -0.65% (inactive) |
| Cc1cccn2nnnc12 | -7.75% (inactive) | -12.2% (inactive) | -9.1% (inactive) | 9% (inactive) | 1.65% (inactive) | -10.8% (inactive) |
| N#Cc1cnc(=S)n(-c2cc(C(F)(F)F)cc(C(F)(F)F)c2)c1N | 5.7% (inactive) | -10.9% (inactive) | 15.9% (inactive) | 11.7% (inactive) | 8.85% (inactive) | 11.5% (inactive) |
| COS(=O)c1cc(Cl)cc(Cl)c1O (stereo not drawn) | -0.6% (inactive) | 4.55% (inactive) | -10.7% (inactive) | -28.2% (inactive) | -0.85% (inactive) | 2.25% (inactive) |
| COc1ccc(S(=O)(=O)Nc2cccc(C(F)(F)F)c2)cc1 | 99% (active) | 99.7% (active) | 99.5% (active) | 98.5% (active) | 99.3% (active) | 99.5% (active) |
| Cc1cccc(C(O)(c2cccc(C)c2)C2(O)CCCCC2)c1 | -9.45% (inactive) | -0.45% (inactive) | -0.9% (inactive) | 21.2% (inactive) | 1% (inactive) | 6.9% (inactive) |
| Cn1nnnc1CCO | -9.45% (inactive) | 7.05% (inactive) | -13.4% (inactive) | -0.55% (inactive) | 2.9% (inactive) | -8.55% (inactive) |
| CC(=O)O/C(C)=C/C(C)C | 2.65% (inactive) | -5.35% (inactive) | 9% (inactive) | -3.15% (inactive) | 2.1% (inactive) | -8.95% (inactive) |
| O=C1OC2CCCC[C@@H]2C2C[C@]34CCCCC3[C@@H](C(=O)O4)C12 (stereo partly drawn) | 23.1% (inactive) | -6.85% (inactive) | 9.9% (inactive) | 15.6% (inactive) | 12% (inactive) | 42.7% (inactive) |
| Cc1cc(Cc2c(F)c(F)c(Cc3cc(C)no3)c(F)c2F)on1 | 8.35% (inactive) | 5.6% (inactive) | 8.85% (inactive) | 1.1% (inactive) | 0.4% (inactive) | 18.1% (inactive) |
| NC(=O)C(=CNC(=S)Nc1cccc(C(F)(F)F)c1)C(N)=O | -45% (inactive) | -44.5% (inactive) | -14.8% (inactive) | 16.4% (inactive) | 5.5% (inactive) | -56% (inactive) |
| CC(C)OC(=O)CC1CCCCC1 | -4% (inactive) | -4.4% (inactive) | -14.1% (inactive) | 2.95% (inactive) | 3.9% (inactive) | 3.15% (inactive) |

| Structure (SMILES) | growth inhibition [1] | growth inhibition [2] | growth inhibition [3] | growth inhibition [4] | growth inhibition [5] | growth inhibition [6] |
| --- | --- | --- | --- | --- | --- | --- |
| O=C(NCc1ccccc1)NCN1CCOCC1 | 20.7% (inactive) | -0.85% (inactive) | 5.15% (inactive) | 0.45% (inactive) | 5.65% (inactive) | -11.3% (inactive) |
| COc1ccc(C2C(Cl)C(=O)N2NC(=O)c2ccccc2O)cc1 (stereo not drawn) | -27.2% (inactive) | -17.4% (inactive) | -38.1% (inactive) | -1.45% (inactive) | -4.6% (inactive) | -34.8% (inactive) |
| CC(=O)Nc1ccc(/C=N/Nc2c3ccccc3nc3ccccc23)cc1 | -3.3% (inactive) | 13.8% (inactive) | 0.3% (inactive) | -4.4% (inactive) | 6.75% (inactive) | 0.4% (inactive) |
| O=C1NCCN(CCc2ccccc2)C1c1ccccc1 (stereo not drawn) | -9.6% (inactive) | 0.95% (inactive) | -8.85% (inactive) | -31.9% (inactive) | 15% (inactive) | -6.05% (inactive) |
| Cc1ccc2c(c1)SN(CN1C(=O)c3ccccc3C1=O)N2 | -37.1% (inactive) | -43.6% (inactive) | -7.15% (inactive) | -19% (inactive) | -38.7% (inactive) | -28.9% (inactive) |
| O=C1OC2C(O)C(N(O)c3ccccc3)OC2[C@@H]1O (stereo partly drawn) | 1.85% (inactive) | 17.5% (inactive) | 21.9% (inactive) | 9.2% (inactive) | 21.8% (inactive) | 15.1% (inactive) |
| CCCCNCC#N | 20.4% (inactive) | -10.7% (inactive) | -0.85% (inactive) | 7.4% (inactive) | 5.15% (inactive) | 3.95% (inactive) |
| CC1CS(=O)(=O)O1 (stereo not drawn) | -4.45% (inactive) | -6.75% (inactive) | -18.6% (inactive) | 9.5% (inactive) | 10.3% (inactive) | 6.8% (inactive) |
| NC(CC(=O)OCc1ccccc1)C(=O)OCc1ccccc1 (stereo not drawn) | 9.1% (inactive) | 9.3% (inactive) | 16.1% (inactive) | -5.9% (inactive) | 3.55% (inactive) | 4.15% (inactive) |
| CCN(CC)Cc1ccccc1CO | 3.05% (inactive) | 6.15% (inactive) | 2.2% (inactive) | 9.75% (inactive) | 9.6% (inactive) | 0.5% (inactive) |
| Nc1nc(N)c2nc(CNc3ccc(C(=O)NC(CCCNC(=O)c4ccccc4C(=O)O)C(=O)O)cc3)cnc2n1 (stereo not drawn) | -14.1% (inactive) | 30.4% (inactive) | 7.6% (inactive) | -28.3% (inactive) | -37.9% (inactive) | -9.95% (inactive) |
| CC(=O)c1cccc(NC(=O)Nc2cccc(O)c2)c1 | 4.5% (inactive) | 19.9% (inactive) | -5.35% (inactive) | 7% (inactive) | 56.1% (inactive) | -0.25% (inactive) |
| CCC1(c2ccccc2)Nc2ccccc2C1=Nc1ccccc1 (stereo not drawn) | 20.1% (inactive) | 15.5% (inactive) | 20.2% (inactive) | 9.5% (inactive) | 11.7% (inactive) | 27.4% (inactive) |
| Nc1nc2c(ncn2CC2CCOC2=O)c(=O)[nH]1 (stereo not drawn) | -19.1% (inactive) | -17.9% (inactive) | -18.7% (inactive) | 4.4% (inactive) | -5.85% (inactive) | -14.8% (inactive) |
| COc1cc(C)c(C2NC(=O)c3ccccc3N2)cc1C (stereo not drawn) | 10.1% (inactive) | 2.8% (inactive) | -10.1% (inactive) | 17.4% (inactive) | -2.55% (inactive) | -4.55% (inactive) |
| O=c1nc(NCCc2c[nH]c3ccccc23)ccn1C1OC(CO)C(O)C1O (stereo not drawn) | 19.1% (inactive) | 4.5% (inactive) | 2.35% (inactive) | 15.1% (inactive) | -1.45% (inactive) | 7.25% (inactive) |
| CC(=Nc1ccc(Cl)c(Cl)c1)c1ccncc1 | -31.9% (inactive) | -10.1% (inactive) | -58% (inactive) | -31.6% (inactive) | 2.1% (inactive) | -35.1% (inactive) |
| CC(C)(C)C(Br)CC(N)=O (stereo not drawn) | 22.1% (inactive) | 1.55% (inactive) | 2% (inactive) | 4.3% (inactive) | -6.95% (inactive) | -6.85% (inactive) |
| O=C(O)c1c(Br)c(Br)c(Br)c(Br)c1C(=O)Nc1cc([N+](=O)[O-])ccc1O | 14.2% (inactive) | -8.45% (inactive) | 8.9% (inactive) | 7.9% (inactive) | 4.05% (inactive) | 3.85% (inactive) |
